# Sm TGR inh – blocks Schistosoma mansoni thioredoxin glutathione reductase; purified TGR, DTNB reduction, TNB absorbance 405 nm; Potency, µM (top dose mostly 114 µM), hits mostly inhibitors; 360,000 compounds, 3% hits; AID 485364; note: nearly all actives have a fitted effect of over 60% in size
#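 TGR 20 nM + NADPH 100 uM (dispensed conc.), cpd preinc 15 min RT; start with NADPH (500 uM addition) then DTNB (15 mM addition). Kinetic TNB absorbance, 405 nm filter. Four-parameter Hill fit across titration.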
# NS1 function inh – inhibitors of influenza NS1 protein function; Potency, µM (doses to about 46.1 µM); 270,000 compounds, 0.4% hits; AID 2326; calls by dose curve; note: actives are rising curves; nearly all actives have a fitted effect of over 50% in size
#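 In this qHTS, NS1 from influenza A is expressed in budding yeast, where it slows growth. Cells are switched from glucose to 2% galactose medium (pH 6.0, -URA), treated with compound, and growth recovery is read at OD600.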
# Tb PYK inh – T. brucei pyruvate kinase inhibition | TbPYK enzyme, Kinase-Glo Plus ATP luminescence, 45 min | Potency, µM (titrated, usually from 76.8 µM), actives largely listed as inhibitors | 410,000 compounds, 0.12% hits | AID 624173; note: nearly all actives have a fitted effect of over 50% in size
#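 Activity of T. brucei pyruvate kinase was followed by Kinase-Glo Plus luminescence after the enzyme reacted 45 min at room temperature with 130 uM ADP (final) and substrate. Test compounds were added before ADP at multiple concentrations.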
# RE007 growth inh – less growth of the S. pombe RE007 Vpr strain; S. pombe RE007 Vpr strain, BacTiter-Glo ATP luminescence, 24 h; 360,000 compounds, 0.21% hits; AID 651644; Potency, µM (titrated, usually from 92.2 µM), hits mostly inhibitors; active = well fitted falling curve with a large enough effect; inconclusive = small, poorly fitted or top-dose-only effect; inactive = no such curve, though single readings can be large or run the other way; note: nearly all actives have a fitted effect of over 50% in size
#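 Fission yeast strain RE007, carrying one chromosomally integrated HIV-1 vpr copy, was seeded at OD 0.01 in PMG+AL medium with 23 nL pinned compound. After 24 h at 30 °C and 99% humidity, viability was read by BacTiter-Glo luminescence.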
# LmPK inhibitor – inhibitors of Leishmania mexicana pyruvate kinase; Q27686; purified LmPK, Kinase-Glo ATP luminescence, 1 h; Potency, µM (series often up to 57.5 µM), most hits filed as inhibitors; 290,000 compounds, 0.37% hits
# Target sequence (Q27686 whole entry, looked up): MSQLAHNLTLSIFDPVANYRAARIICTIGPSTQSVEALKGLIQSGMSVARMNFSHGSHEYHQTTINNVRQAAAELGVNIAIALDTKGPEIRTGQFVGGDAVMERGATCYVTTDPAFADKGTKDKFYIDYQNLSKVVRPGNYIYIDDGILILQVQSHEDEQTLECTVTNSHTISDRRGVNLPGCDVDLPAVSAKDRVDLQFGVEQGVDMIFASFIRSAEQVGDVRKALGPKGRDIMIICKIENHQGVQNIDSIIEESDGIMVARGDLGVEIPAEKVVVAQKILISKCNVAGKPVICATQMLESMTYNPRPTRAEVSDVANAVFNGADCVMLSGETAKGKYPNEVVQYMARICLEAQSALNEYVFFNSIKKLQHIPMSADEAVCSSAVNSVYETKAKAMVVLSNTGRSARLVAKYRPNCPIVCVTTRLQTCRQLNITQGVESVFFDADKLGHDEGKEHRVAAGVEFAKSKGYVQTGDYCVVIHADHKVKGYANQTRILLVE
#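 qHTS format; LmPK 0.1 nM; substrates PEP 0.5 mM and ADP 0.1 mM. One-hour room-temperature incubation, then coupled luciferase luminescence; 0.5 nM enzyme wells mark activation.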
# Giardia FBPA inh – inhibitors of Giardia lamblia fructose-1,6-bisphosphate aldolase | A8B2U2 | purified Giardia FBPA | Potency, µM (top dose mostly 59.6 µM), actives largely listed as inhibitors | 290,000 compounds, 0.71% hits | AID 2451; note: nearly all actives have a fitted effect of over 55% in size
#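 Giardia FBPA (40 nM reagent) was preincubated 10 min at RT with compound (up to 57.5 uM final), then substrate plus GAPDH/TPI/NAD/arsenate coupling system with diaphorase/resazurin was added; resorufin fluorescence (525/598 nm) was read after 20 min.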
# A number is an active result; – = inactive; ? = inconclusive; · = no result shown; [ ] = another dose, or the depositor's remark. The list is not random: actives were taken first. Their share in the collection is about 3.5%. Unless noted, calls come from the whole dose curve; as a rule, active = well fitted curve in the direction sought with a large enough effect; inconclusive = small, poorly fitted or top-dose-only effect, or another doubt; inactive = no such curve, though single readings can be large; an effect the other way counts as inactive or inconclusive.
SMILES,Sm TGR inh,NS1 function inh,Tb PYK inh,RE007 growth inh,LmPK inhibitor,Giardia FBPA inh
CNc1ncnc2c1ncn2[C@@H]1O[C@H](CO)[C@H](O)[C@H]1O,·,–,·,·,·,–
CS(=O)(=O)c1sc(C#N)c2c1C(=O)CC(c1ccccc1)C2 (stereo not given),0.32µM,–,–,–,–,–
Cc1oc(-c2ccccc2Cl)nc1CS(=O)CC(=O)NCc1ccc(Cl)cc1 (stereo not given),–,–,–,–,–,–
Cc1ccc2nc(-c3ccccn3)[nH]c2c1,–,–,?,?,22µM,–
CCn1c(SCC(=O)c2ccc3c(c2)OCCO3)nnc1-c1ccco1,22µM,–,–,–,–,?
Cc1cccc(C(=O)NNc2ncnc3c2cnn3-c2ccc(C)c(Cl)c2)c1,–,·,–,·,·,·
Cc1ccccc1-c1nc(CS(=O)(=O)CC(=O)N2CCOCC2)c(C)o1,16µM,–,–,–,–,–
Cc1nc2nncn2c(Nc2ccccc2)c1C,–,·,–,·,·,·
Cn1c(=O)oc2cc(NC(=O)CCl)ccc21,10µM,–,–,–,–,–
COc1ccc(N2CCC(CNC(=O)Nc3ccc(C)c(C)c3)C2)cc1 (stereo not given),?,?,–,–,–,?
O=[N+]([O-])c1ccccc1-c1ccc(C(=S)N2CCCC2)o1,–,·,?,–,–,16µM
Cc1cccc(-c2n[nH]c(=S)n2/N=C/C=C/c2ccco2)c1,11µM,–,?,–,–,–
CCOc1ccc(NC(=O)CC2C(=O)N(c3ccccc3)C(=O)N2Cc2ccco2)cc1 (stereo not given),44.7µM,–,–,–,–,–
Cc1c(N/C=C(\Cl)C(=O)C(F)(F)F)c(=O)n(-c2ccccc2)n1C,14µM,–,–,–,–,–
Cc1ccc(-c2nn(-c3ccccc3)cc2C=O)o1,13µM,·,–,?,–,–
Cc1cc(C)c(NC(=O)CS)c(Cl)c1,?,?,–,–,–,–
Cc1ccc(C(=O)N2CCCC(Nc3ccc(F)cc3)C2)cc1C (stereo not given),79µM,–,–,–,–,·
O=C(NC1CCCc2ccccc21)c1ccc2c(c1)sc1nc(-c3ccccc3)cn12 (stereo not given),–,·,–,·,·,·
Cc1occc1C(=O)N/N=C/c1ccc(Br)s1,–,–,–,?,25µM,–
CCCCN(CC)CCNC(=O)c1cc2c(=O)[nH]c3ccc(C)cc3c2s1,–,–,–,–,–,–
CCOC(=O)N1CCN(Cc2ccc(O)c3ncccc23)CC1,0.282µM,–,–,–,–,–
CCOc1cc(C#N)c(NC(=O)Cn2nnc(-c3ccc(C)cc3)n2)cc1OCC,–,·,–,·,·,·
Cn1cc(C(=O)NCc2ccc(Cl)cc2)c(=O)c2cc(S(=O)(=O)N3CCCCCC3)ccc21,–,·,–,·,·,·
COc1ccc(CN2CCSCC2)cc1C,–,–,–,–,–,–
Cc1ccc(CN2C(=O)CC(Nc3ccc(N4CCOCC4)cc3)C2=O)cc1 (stereo not given),39.8µM,–,–,–,–,–
SMILES,Sm TGR inh,NS1 function inh,Tb PYK inh,RE007 growth inh,LmPK inhibitor,Giardia FBPA inh
C=CCOc1ccccc1CN(C(=O)CCl)c1ccc2c(c1)OCO2,8.9µM,–,–,–,–,–
CCCNC(=O)CS(=O)(=O)Cc1nc(-c2ccccc2C)oc1C,50µM,–,–,–,–,–
CCC1CCc2c(sc(NC(=O)C3c4ccccc4Oc4ccccc43)c2C(=O)OC)C1 (stereo not given),–,·,–,·,·,·
Cc1ccc(N2C(=O)CSC23C(=O)N(CC(=O)Nc2ccc(C)cc2C)c2ccccc23)cc1 (stereo not given),–,·,–,·,·,·
Cn1c(-[n+]2c(-c3ccccc3)cc(-c3ccccc3)cc2-c2ccccc2)nc2cc([N+](=O)[O-])ccc21,44.7µM,–,–,–,–,?
O=C(Nc1ccc(-c2nc3cccnc3s2)cc1)C1CCCO1 (stereo not given),–,–,?,–,14µM,–
O=C(CN1CCC2(CC1)OCCO2)c1ccc2cc[nH]c2c1,45µM,–,–,–,–,–
COc1ccccc1CNC(=O)c1ccc(CSc2nc3ccncc3n2Cc2cccc(F)c2)cc1,–,·,–,·,·,·
O=S(=O)(c1ccc2[nH]c3c(c2c1)CCCCC3)N1CCN(c2ccccc2)CC1,–,·,–,·,·,·
CO[C@@H]1COC(=O)C/C=C\[C@H](C)[C@H](OC)COC(=O)[C@H](C)NC(=O)C/C=C\[C@H]1C,·,·,·,·,·,–[12.9 µM]
